# Calls of active or inactive are those of the source. The call rests on the fitted dose curve; in most records, active means well fitted curve in the direction sought with a large enough effect; inactive means no such curve, though single readings can be large or run the other way.
# Biological target: Pyruvate kinase PKM (Homo sapiens) (UniProt P14618)
# Assay: qHTS for Activators of Human Muscle Isoform 2 Pyruvate Kinase: Muscle Isoform 1 Assay
# Details: purified hPK-M1, ATP generation, Kinase-Glo luminescence, 1 h; series mostly up to 58.2 µM; activity change, positive = activation: at the top concentration
# Procedure: Human pyruvate kinase muscle isoform 1 (hPK-M1) enzyme was supplied as a highly purified (>95% pure) preparation from Harvard Medical School and assayed for its ability to generate ATP from ADP using phosphoenolpyruvate (PEP) as a substrate. ATP generation was detected in a coupled reaction by luciferase-mediated luminescence, an ATP-dependent process. Pyruvate kinase substrates, PEP and ADP, were present in the assay at Km and approximately 10-fold below Km respectively. The enzyme was assayed at an intermediate level of activity to screen for both inhibitors and activators. NIH Chemical Genomics Center [NCGC] NIH Molecular Libraries Probe Centers Network [MLPCN] MLPCN Grant: MH085679 Assay Submitter (PI): Matthew G. Vander Heiden, Harvard Medical School
# Three uL of substrate mix (at r.t.) in assay buffer (50 mM Imidazole pH7.2, 50 mM KCl, 7 mM MgCl2, 0.01% Tween 20, 0.05% BSA) was dispensed into white solid bottom 1,536 well microtiter plates so that the final concentrations of substrates in the assay were 0.1 mM ADP and 0.5 mM PEP. 23 nL of compound were delivered by a pin tool and 1 uL of enzyme mix (final concentration of 1 nM) in assay buffer (4 degree Celsius) was added. Plates were incubated at room temperature for 1 hour. Two uL of detection mix (Kinase-Glo, Promega; at 4 degree Celsius protected from light) was added and luminescence read by a ViewLux (Perkin Elmer) at 1 second exposure/plate. Data were normalized to the uninhibited (row 31). Additionally, a no enzyme and 5-fold enzyme control was dispensed in row 32, split equally between the two conditions.
# Chain of Pyruvate kinase PKM (Homo sapiens) (P14618 whole entry, looked up, canonical isoform): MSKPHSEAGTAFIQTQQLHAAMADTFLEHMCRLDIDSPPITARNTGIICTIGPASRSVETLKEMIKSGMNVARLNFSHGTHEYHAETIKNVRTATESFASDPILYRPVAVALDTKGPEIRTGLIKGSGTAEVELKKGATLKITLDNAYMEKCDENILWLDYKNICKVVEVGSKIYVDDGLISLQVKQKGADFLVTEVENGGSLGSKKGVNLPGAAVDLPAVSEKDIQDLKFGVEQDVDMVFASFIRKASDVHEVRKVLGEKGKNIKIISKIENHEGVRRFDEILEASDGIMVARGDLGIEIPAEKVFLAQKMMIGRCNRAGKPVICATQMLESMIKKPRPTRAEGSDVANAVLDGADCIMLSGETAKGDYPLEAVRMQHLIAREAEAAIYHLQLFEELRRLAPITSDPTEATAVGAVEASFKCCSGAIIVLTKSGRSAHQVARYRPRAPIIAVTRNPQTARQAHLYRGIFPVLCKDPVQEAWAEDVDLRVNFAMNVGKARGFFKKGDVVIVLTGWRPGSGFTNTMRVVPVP
row,Structure (SMILES),"activity change, positive = activation"
1,Cc1cc2c(s1)c1cnn(Cc3cc(F)ccc3F)c(=O)c1n2C,11.1% (inactive)
2,Cn1c2cc(S(C)=O)sc2c2cnn(Cc3cccc(N)c3)c(=O)c21 (stereo unspecified),1.03% (inactive)
3,Cc1cc2c(s1)c1cnn(Cc3cc(F)c(F)cc3F)c(=O)c1n2C,8.28% (inactive)
4,Cc1cc2c(s1)c1cnn(Cc3ccc(F)cc3F)c(=O)c1n2C,7.13% (inactive)
5,COc1cccc(Cn2ncc3c4sc(S(C)=O)cc4n(C)c3c2=O)c1 (stereo unspecified),-3.35% (inactive)
6,Cc1cc2c(s1)c1cnn(Cc3c(Cl)ccc(C)c3F)c(=O)c1n2C,7.26% (inactive)

# Source: PubChem BioAssay AID602383 (National Center for Advancing Translational Sciences (NCATS), 2012)
